From PubChem BioAssay (NCI)
Where “and” joins values, the source holds several entries; their conditions need not be identical. Equal values may be shown once. About 83,000 compounds went through this panel and 20% of them were active in at least one assay; those are over-represented in the sample as a whole.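 How to read the values: 0–100, growth inhibition (40 = 60% inhibited); 0, no net growth; -100 to 0, cell death (-40 = 40% of starting cells died; -100 = all dead).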 Calls of active or inactive are those of the source. The calls were made as follows: active = growth percent below 10; inactive = the rest.

What was measured:
Test in all cases: NCI-60 one-dose screen, 48 h (100 = growth as untreated, 0 = no growth, -100 = all killed)
NCI-H23 lung = test system: NCI-H23 lung
NCI-H226 lung = test system: NCI-H226 lung
NCI-H322M lung = conditions: 10 µM
HOP-62 NSCLC = test system: HOP-62 NSCLC
HOP-92 NSCLC = test system: HOP-92 NSCLC
NCI-H522 lung = test system: NCI-H522 lung
A549/ATCC NSCLC = test system: A549/ATCC NSCLC
786-0 renal = test system: 786-0 renal
COLO 205 colon = conditions: 10 µM
NCI-H460 lung = conditions: 10 µM

CCCCCCCCCCCCCCCCCCOCC(COP(=O)([O-])OCC[N+](C)(C)C)OC (stereo not given)
growth (NCI-H23 lung; 10 µM): 89.1% (inactive) | growth (NCI-H226 lung; 10 µM): 93.9% (inactive) | growth (NCI-H322M lung): 107% (inactive) | growth (HOP-62 NSCLC; 10 µM): 44% (inactive) | growth (HOP-92 NSCLC; 10 µM): 59.9% (inactive) | growth (NCI-H522 lung; 10 µM unless noted): 73% (inactive) | growth (A549/ATCC NSCLC; 10 µM): 97.5% (inactive) | growth (786-0 renal; 10 µM): 87.6% (inactive) | growth (COLO 205 colon): 2.62% (active)

Nc1nc(=S)c2ncn(C3OC(CO)C(O)C3O)c2[nH]1 (stereo not given)
growth (NCI-H23 lung; 10 µM): 102% (inactive) and 25.8% (inactive) | growth (NCI-H226 lung; 10 µM): 113% (inactive) and 35.5% (inactive) | growth (NCI-H322M lung): 128% (inactive) and 64.3% (inactive) | growth (HOP-62 NSCLC; 10 µM): 106% (inactive) and 35.4% (inactive) | growth (HOP-92 NSCLC; 10 µM): 29.5% (inactive) | growth (NCI-H522 lung; 10 µM unless noted): 96.7% (inactive) and -12% (active) | growth (A549/ATCC NSCLC; 10 µM): 92.9% (inactive) and 27.9% (inactive) | growth (786-0 renal; 10 µM): 103% (inactive) and 22.2% (inactive)

O=C(Nc1ccc(C(=O)O)c(O)c1)c1ccccc1
growth (NCI-H23 lung; 10 µM): 104% (inactive) and 97.9% (inactive) | growth (NCI-H226 lung; 10 µM): 101% (inactive) | growth (NCI-H322M lung): 100% (inactive) and 97.7% (inactive) | growth (HOP-62 NSCLC; 10 µM): 95.3% (inactive) and 91.7% (inactive) | growth (NCI-H460 lung): 109% (inactive) | growth (HOP-92 NSCLC; 10 µM): 81.4% (inactive) and 103% (inactive) | growth (NCI-H522 lung; 10 µM unless noted): 93.3% (inactive) and 89.8% (inactive) | growth (A549/ATCC NSCLC; 10 µM): 101% (inactive) and 95.6% (inactive) | growth (786-0 renal; 10 µM): 109% (inactive) and 97% (inactive)

CN(C)C(=S)SC(=S)N(C)C
growth (NCI-H23 lung; 10 µM): 92.1% (inactive) and 108% (inactive) | growth (NCI-H226 lung; 10 µM): 104% (inactive) | growth (NCI-H322M lung): 101% (inactive) and 86% (inactive) | growth (HOP-62 NSCLC; 10 µM): 112% (inactive) and 103% (inactive) | growth (HOP-92 NSCLC; 10 µM): 97.9% (inactive) and 108% (inactive) | growth (NCI-H522 lung; 10 µM unless noted): 77.4% (inactive) and 61.1% (inactive) | growth (A549/ATCC NSCLC; 10 µM): 95.9% (inactive) and 86.6% (inactive) | growth (786-0 renal; 10 µM): 96.7% (inactive) and 105% (inactive)

CCCCCCCCCCCC[N+](C)(C)Cc1ccccc1
growth (NCI-H23 lung; 10 µM): 23.8% (inactive) | growth (NCI-H226 lung; 10 µM): 55% (inactive) | growth (NCI-H322M lung): 87.7% (inactive) | growth (HOP-62 NSCLC; 10 µM): 28% (inactive) | growth (NCI-H522 lung; 10 µM unless noted): -4.63% (active) | growth (A549/ATCC NSCLC; 10 µM): 70.9% (inactive) | growth (786-0 renal; 10 µM): 28.1% (inactive)

NNc1ccc2ccccc2c1
growth (NCI-H23 lung; 10 µM): 87.9% (inactive) and 94.4% (inactive) | growth (NCI-H226 lung; 10 µM): 87.3% (inactive) and 85.8% (inactive) | growth (NCI-H322M lung): 83% (inactive) and 97.3% (inactive) | growth (HOP-62 NSCLC; 10 µM): 81.1% (inactive) and 97.4% (inactive) | growth (HOP-92 NSCLC; 10 µM): 97% (inactive) and 95.6% (inactive) | growth (NCI-H522 lung; 10 µM unless noted): 79.5% (inactive) and 98.6% (inactive) | growth (A549/ATCC NSCLC; 10 µM): 102% (inactive) and 106% (inactive) | growth (786-0 renal; 10 µM): 99.8% (inactive) and 98.3% (inactive)

Cc1cc(O)c(C(C)C)cc1Cl
growth (NCI-H23 lung; 10 µM): 106% (inactive) | growth (NCI-H226 lung; 10 µM): 96.7% (inactive) | growth (NCI-H322M lung): 96.9% (inactive) | growth (HOP-62 NSCLC; 10 µM): 95.7% (inactive) | growth (NCI-H460 lung): 99.1% (inactive) | growth (HOP-92 NSCLC; 10 µM): 99.9% (inactive) | growth (NCI-H522 lung; 10 µM unless noted): 101% (inactive) | growth (786-0 renal; 10 µM): 101% (inactive)

O=[N+]([O-])C1=C(c2ccccc2)SC=C(c2ccccc2)S1
growth (NCI-H23 lung; 10 µM): 79.3% (inactive) | growth (NCI-H226 lung; 10 µM): 74% (inactive) | growth (HOP-62 NSCLC; 10 µM): 74.1% (inactive) | growth (NCI-H460 lung): 67.3% (inactive) | growth (HOP-92 NSCLC; 10 µM): 65.9% (inactive) | growth (NCI-H522 lung; 10 µM unless noted): 42% (inactive) | growth (A549/ATCC NSCLC; 10 µM): 62.4% (inactive) | growth (786-0 renal; 10 µM): 95.4% (inactive)

O=c1ccn(C2CC(O)C(COC(c3ccccc3)(c3ccccc3)c3ccccc3)O2)c(=O)[nH]1 (stereo not given)
growth (NCI-H23 lung; 10 µM): 101% (inactive) | growth (NCI-H23 lung; 100 µM): 69.2% (inactive) | growth (NCI-H226 lung; 10 µM): 91.7% (inactive) | growth (NCI-H226 lung; 100 µM): 36.2% (inactive) | growth (HOP-62 NSCLC; 10 µM): 89.2% (inactive) | growth (HOP-62 NSCLC; 100 µM): 72% (inactive) | growth (HOP-92 NSCLC; 10 µM): 87.8% (inactive) | growth (HOP-92 NSCLC; 100 µM): 25.4% (inactive) | growth (NCI-H522 lung; 10 µM unless noted): 53.6% [100 µM] (inactive) | growth (A549/ATCC NSCLC; 10 µM): 74.8% (inactive) | growth (A549/ATCC NSCLC; 100 µM): 44% (inactive) | growth (786-0 renal; 10 µM): 82% (inactive) | growth (786-0 renal; 100 µM): 65.5% (inactive)

OCC(O)C(O)C(O)C(/C=N/Nc1ccccc1)=N/Nc1ccccc1 (stereo not given)
growth (NCI-H23 lung; 10 µM): 93.1% (inactive) | growth (NCI-H226 lung; 10 µM): 91.4% (inactive) | growth (NCI-H322M lung): 68.9% (inactive) | growth (HOP-62 NSCLC; 10 µM): 70.2% (inactive) | growth (HOP-92 NSCLC; 10 µM): 75.1% (inactive) | growth (NCI-H522 lung; 10 µM unless noted): 55.5% (inactive) | growth (A549/ATCC NSCLC; 10 µM): 87.3% (inactive) | growth (786-0 renal; 10 µM): 107% (inactive)

COc1cccc2c1C(=O)c1c(O)c3c(c(O)c1C2=O)C[C@@](O)(C(=O)CO)C[C@@H]3OC1CC(N)C(O)C(C)O1 (stereo not given in full)
growth (NCI-H23 lung; 0.0025 µM): 90% (inactive) | growth (NCI-H23 lung; 1 µM): 28.2% (inactive) | growth (NCI-H23 lung; 2.5 µM): 33.1% (inactive) | growth (NCI-H23 lung; 10 µM): 33.3% (inactive) | growth (NCI-H226 lung; 0.0025 µM): 84% (inactive) | growth (NCI-H226 lung; 2.5 µM): 23.1% (inactive) | growth (NCI-H226 lung; 10 µM): -18.3% (active) | growth (HOP-62 NSCLC; 0.0025 µM): 88.3% (inactive) | growth (HOP-62 NSCLC; 2.5 µM): 31.5% (inactive) | growth (HOP-62 NSCLC; 10 µM): 6.93% (active) | growth (HOP-92 NSCLC; 0.0025 µM): 85.2% (inactive) | growth (HOP-92 NSCLC; 2.5 µM): 51% (inactive) | growth (HOP-92 NSCLC; 10 µM): -22.8% (active) | growth (NCI-H522 lung; 0.0025 µM): 78.3% (inactive) | growth (NCI-H522 lung; 1 µM): -10.4% (active) | growth (NCI-H522 lung; 10 µM): -38% (active) | growth (A549/ATCC NSCLC; 0.0025 µM): 73% (inactive) | growth (A549/ATCC NSCLC; 1 µM): 33.7% (inactive) | growth (A549/ATCC NSCLC; 2.5 µM): 36.5% (inactive) | growth (A549/ATCC NSCLC; 10 µM): -30.5% (active) | growth (786-0 renal; 0.0025 µM): 84.4% (inactive) | growth (786-0 renal; 1 µM): -14.3% (active) | growth (786-0 renal; 2.5 µM): 26.8% (inactive) | growth (786-0 renal; 10 µM): 4.5% (active)
